Bioassay records (PubChem)
The list is not random: actives were taken first. Their share in the collection is about 2.6%.
TWEAK Fn14 block: TWEAK-Fn14 signaling inhibition; actives 2% (n = 360,000); inhibition, % at 10 µM; TWEAK-stimulated Fn14 reporter cells, luciferase luminescence, 8 h; in the data active means inhibition above about 50%
TROY signal inh: blocks TROY-dependent signaling in reporter cells; Q293 LMP1-TROYcd NF-kB luciferase reporter, 4 h; inhibition, % at 10 µM; actives 0.98% (n = 360,000);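 active means compounds whose plate-normalised and pattern-corrected inhibition of the luciferase reporter signal at the single screening dose is 50% or more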
CF NFkB block: cystic fibrosis NF-kB activation inhibition | KKLEB NF-kB-GFP reporter, PAF-induced, GFP fluorescence overnight | inhibition, % at 5 µM | actives 0.86% (n = 360,000) | AID 588850;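 active means at least 50% inhibition at 5 µM, scaled per plate between neutral and stimulator controls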;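 further: PAF is a Pseudomonas aeruginosa culture filtrate used as stimulus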
EWS-Fli inh: blocks EWS/Fli oncoprotein-driven transcription; A673 NR0B1-luciferase reporter, viability-normalised; inhibition, % at 12.6 µM; actives 0.67% (n = 350,000);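 active means mean inhibition of at least 50% after viability correction, with every replicate also passing that limit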;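 further: firefly luciferase signal divided by Alamar Blue viability fluorescence both relative to DMSO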
LGR2 inh: blocks bursicon-induced cAMP signaling via Drosophila LGR2; HEK293 LGR2, CRE-luciferase, bursicon-stimulated, 4 h; inhibition, % at 9.99 µM; actives 0.35% (n = 380,000);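 active means drop in luminescence signal, shown as inhibition above about 50% in the replicate tests, limit read from the data, passing the limit was not always enough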;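 further: agonist challenge used bursicon conditioned medium at about half maximal strength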
KKLEB cytotox: reduces viability of KKLEB cystic fibrosis airway cells; activity change (cytotoxicity), % at 5 µM; actives 0.36% (n = 360,000); KKLEB CF airway cells viability, ATPlite luminescence, overnight; stronger effect = lower value; cells stimulated with P. aeruginosa culture filtrate; AID 602141;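 active means corrected activity change at or below -50% at 5 µM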
Large screens that a line does not name were inactive.

COc1ccc(S(=O)(=O)N2CCCc3ccccc32)cc1[N+](=O)[O-]	none
Cc1ccc(S(=O)(=O)NCC[C@H]2CC[C@H](NS(=O)(=O)c3ccccc3Cl)[C@H](CO)O2)cc1	none (no result: TWEAK Fn14 block, TROY signal inh, CF NFkB block, KKLEB cytotox)
CCCc1sc(N/N=C/c2ccccn2)nc1-c1ccc(F)cc1	KKLEB cytotox -50.7 (no result: EWS-Fli inh, LGR2 inh)
COc1ccc(Nc2ccnc(Nc3ccc(OC)cc3)n2)cc1	TWEAK Fn14 block 64.0 (no result: EWS-Fli inh)
O=C(O)CSc1ncnc2sc3c(c12)CCCC3	none
COc1ccc(OC)c(NC(=O)N2CCCc3ccccc32)c1	TROY signal inh 76
Cc1nc2ccc(NC(=O)c3ccc(S(=O)(=O)N(C)c4ccccc4)cc3)cc2s1	TWEAK Fn14 block 58, TROY signal inh 56 (no result: EWS-Fli inh)
C[C@@H]1CN([C@@H](C)CO)C(=O)CCCn2cc(nn2)CO[C@H]1CN(C)Cc1cccc(C(F)(F)F)c1	none (no result: TWEAK Fn14 block, TROY signal inh, CF NFkB block, KKLEB cytotox)
CNc1cncc(-c2ccc(F)c(F)c2)n1	none
Cc1nc(N/N=C/c2ccccn2)sc1C	EWS-Fli inh inconclusive, LGR2 inh 102.3 (no result: TWEAK Fn14 block, TROY signal inh, CF NFkB block, KKLEB cytotox)
O=C(C[C@H]1C[C@@H]2c3cc(NS(=O)(=O)c4ccc(F)cc4)ccc3O[C@@H]2[C@@H](CO)O1)NCc1ccc(Oc2ccccc2)cc1	LGR2 inh inconclusive (no result: TWEAK Fn14 block, TROY signal inh, CF NFkB block, KKLEB cytotox)
COc1cc(C(=O)Nc2scc(-c3ccc(Br)cc3)c2C(=O)O)cc(OC)c1OC	TROY signal inh 72
CC[N+]1=C(C)C(C)(C)c2cc(C)ccc21	TWEAK Fn14 block 69, LGR2 inh 56
COc1cc(CNc2ccc3[nH]c(=O)[nH]c3c2)ccc1OCc1ccccc1Cl	TWEAK Fn14 block 53
O=C(Nc1nc2ccccc2[nH]1)c1cc(F)cc(F)c1	none
O=C(Nc1ccc2c(c1)OCCO2)C(c1cc2ccccc2o1)N1CCN(c2ccc(F)cc2)CC1 (stereo not given)	TWEAK Fn14 block 85, TROY signal inh 85
COc1ccc(C(C)=O)cc1COc1cccnc1[N+](=O)[O-]	none
O=c1[nH]c2ccc(Cl)cc2c(-c2ccccc2)c1SC(=S)N1CCCCC1	TWEAK Fn14 block 77 (no result: EWS-Fli inh, LGR2 inh)
C[C@H](CO)N1C[C@H](C)[C@H](CN(C)Cc2ccccc2)OCCCC[C@H](C)Oc2ccc(NC(=O)Nc3ccc4c(c3)OCO4)cc2C1=O	none (no result: TWEAK Fn14 block, TROY signal inh, CF NFkB block, KKLEB cytotox)
COc1ccc2cc3cc(C(=O)NC4CC4)sc3nc2c1	TWEAK Fn14 block 67, LGR2 inh inconclusive
O=C(C[C@H]1C[C@H]2c3cc(NC(=O)C4CCOCC4)ccc3O[C@H]2[C@@H](CO)O1)NCc1ccncc1	none (no result: TWEAK Fn14 block, TROY signal inh, CF NFkB block, KKLEB cytotox)
N/C(=N\OC(=O)c1ccc(Cl)cc1Cl)c1ccccn1	TWEAK Fn14 block 100, TROY signal inh 80, LGR2 inh 93, KKLEB cytotox -68 (no result: EWS-Fli inh)
CCSc1nc2ccccc2n1C(=O)/C=C/c1ccc(OC)c(OC)c1	TWEAK Fn14 block 100, CF NFkB block 84, LGR2 inh inconclusive (no result: EWS-Fli inh)
CCC1C/C(=C\c2cccnc2)C(=O)/C(=C/c2cccnc2)C1 (stereo not given)	TWEAK Fn14 block 105, TROY signal inh 59, CF NFkB block 93, EWS-Fli inh 54, KKLEB cytotox -66 (no result: LGR2 inh)
CC(C)CNC(=O)NC(=O)COC(=O)c1ccccc1Sc1ccc(C(F)(F)F)cc1[N+](=O)[O-]	TWEAK Fn14 block 57 (no result: EWS-Fli inh)
CNC[C@@H]1Oc2c(NS(=O)(=O)c3c(C)noc3C)cccc2C(=O)N([C@H](C)CO)C[C@@H]1C	none (no result: TWEAK Fn14 block, TROY signal inh, CF NFkB block, KKLEB cytotox)
Cc1cc(NC(=O)NC(=O)c2ccccc2NC(=O)CN(C)C)ccc1Oc1ncc(Br)cn1	EWS-Fli inh 58
COc1ccc(CN2CCOCC2)cc1Br	none (no result: LGR2 inh)
CC(=O)N(C)C[C@@H]1Oc2cc(-c3cccc(C#N)c3)ccc2S(=O)(=O)N([C@@H](C)CO)C[C@@H]1C	none (no result: TWEAK Fn14 block, TROY signal inh, CF NFkB block, KKLEB cytotox)
COc1cc(-c2nc(-c3ccc(NC(=O)c4ccc(Br)o4)cc3)no2)cc(OC)c1OC	TWEAK Fn14 block 59 (no result: EWS-Fli inh, LGR2 inh)
O=C(Nc1nc2ccccc2n1Cc1ccccc1)c1ccc(COc2ccccc2[N+](=O)[O-])o1	KKLEB cytotox -68
CC=Cc1ccc2n(c1=O)C[C@@H]1[C@@H](CO)[C@H](C(=O)NCCC)[C@H]2N1Cc1ccccc1 (mixture of isomers)	none (no result: TWEAK Fn14 block, TROY signal inh, CF NFkB block, KKLEB cytotox)
c1ccc(-c2cc3c(nn2)CCc2nonc2-3)cc1	none (no result: EWS-Fli inh)
CC(=O)N1c2ccccc2N(Cc2ccc(C)cc2C)C(=O)C1(C)C	EWS-Fli inh 54.0
O=C(C[C@H]1CC[C@H]2[C@@H](COC[C@@H](O)CN2C(=O)Nc2ccccc2)O1)NCc1ccccc1F	none (no result: TWEAK Fn14 block, TROY signal inh, CF NFkB block, KKLEB cytotox)
CCc1ccc(C(=O)Nc2nc3ccccc3[nH]2)cc1	TWEAK Fn14 block 98, TROY signal inh 80, EWS-Fli inh 75, LGR2 inh 92, KKLEB cytotox -69
COc1ccc(CN(C)C[C@H]2Oc3ccc(NC(=O)C4CC4)cc3C(=O)N([C@H](C)CO)C[C@H]2C)cc1	none (no result: TWEAK Fn14 block, TROY signal inh, CF NFkB block, KKLEB cytotox)
COc1ccccc1CN1CC[C@@H]2[C@H]1c1cc(-c3ccc(C(=O)N(C)C)cc3)ccc1N[C@@H]2CO	none (no result: TWEAK Fn14 block, TROY signal inh, CF NFkB block, KKLEB cytotox)
